Consider 40 molecules from PubChem BioAssay.

Calls of active or inactive are those of the source. No rule for the calls is given here.

The term inhibition denotes the drop in the measured response relative to a control, in per cent.

This experiment deals with Pantothenate synthetase (Mycobacterium tuberculosis (strain ATCC 25618 / H37Rv)) (UniProt P9WIL5). Briefly: Recombinant Mtb pantothenate synthetase (PanC) inhibitors, coupled enzyme, confirmatory (AID 375).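 Also: 0% = full reaction with vehicle and 100% = no enzyme background.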 As to conditions: coupled enzyme assay; at 10 µM, hits give high values.
Chain of Pantothenate synthetase (Mycobacterium tuberculosis (strain ATCC 25618 / H37Rv)) (P9WIL5 whole entry, looked up): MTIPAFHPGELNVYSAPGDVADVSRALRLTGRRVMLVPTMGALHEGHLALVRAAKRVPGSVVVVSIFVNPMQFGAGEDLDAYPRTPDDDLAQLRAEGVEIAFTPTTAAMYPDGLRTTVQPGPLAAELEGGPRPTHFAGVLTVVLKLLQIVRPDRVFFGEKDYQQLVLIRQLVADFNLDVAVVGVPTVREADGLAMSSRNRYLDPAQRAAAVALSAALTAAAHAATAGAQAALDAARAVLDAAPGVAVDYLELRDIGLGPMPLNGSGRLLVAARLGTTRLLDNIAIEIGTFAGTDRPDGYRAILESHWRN
For the molecule `CCc1nnc(NC(=O)CSc2nc3ccccc3s2)s1`, the inhibition was 2% (inactive).

On to `COc1ccc(OC)c(S(=O)(=O)Nc2ccc(O)c3ccccc23)c1`, for which the inhibition was 8% (inactive).

Turning to `COc1cccc(N2CCN(CC(=O)NCc3cccs3)CC2)c1`, the inhibition is 3% (inactive).

As for `O=C(Nc1ccccc1)N(CCCN1CCOCC1)Cc1cc2cc3c(cc2[nH]c1=O)OCCO3`, the inhibition was 0% (inactive).

Regarding `CC(c1ccco1)N(C(=O)COc1ccc(Cl)cc1Cl)c1ccccn1` (stereo not given), the inhibition was 4% (inactive).

Consider `O=C(O)c1cccn2c(=O)c3ccccc3nc12`, for which the inhibition is 0% (inactive).

For `O=C(CCCC(=O)N(CC(=O)NC1CCCCC1)Cc1ccc2c(c1)OCO2)Nc1ccccn1`, the inhibition was 2% (inactive).

Consider `Cc1ccc(Nc2nnns2)cc1C`, for which the inhibition is 4% (inactive).

Regarding `COc1cc(C2C(C#N)=C(N)Oc3cc(N)ccc32)cc(OC)c1OC` (stereo not given), the inhibition was 2% (inactive).

For `CCn1cc(C(C)NC(=O)COc2ccc(Cl)cc2C)c(C)n1` (stereo not given), the inhibition is 0% (inactive).

For the molecule `COc1ccc(CNC(=O)COC(=O)c2n[nH]c3ccccc23)cc1OC`, the inhibition is 7% (inactive).

In the case of `N#CC1=C(N)N2C(=C(C#N)C13CCCCC3)SC1CCCCC12O` (stereo not given), the inhibition was 0% (inactive).

On to `COc1cccc(-c2cc(C(=O)N3CCc4ccccc4C3)no2)c1`, for which the inhibition was 10% (inactive).

In the case of `Cc1cc(NC(=O)c2ccc3c(c2)C(=O)N(Cc2cccnc2)C3=O)no1`, the inhibition is 0% (inactive).

For the molecule `CC1(C)Cc2c(c(-c3ccccc3)nc(N3CCCC3)c2C(N)=O)CO1`, the inhibition was 4% (inactive).

In the case of `CCS(=O)(=O)N1CCC(C(=O)NC2CCCCCCC2)CC1`, the inhibition is 1% (inactive).

Turning to `CC(=O)Nc1ccc(Cc2ccncc2)cc1`, the inhibition is 0% (inactive).

In the case of `Cc1ccccc1C(OCCN(C)C)c1ccccc1` (stereo not given), the inhibition was 0% (inactive).

On to `COc1ccc(N2C(=O)CCC(C(=O)N3CCCCC3)C2c2ccc(OC)c(OC)c2)cc1` (stereo not given), for which the inhibition is 6% (inactive).

Take `Cc1c(C)c2ccc(OC3CCCCC3=O)cc2oc1=O` (stereo not given): the inhibition was 2% (inactive).

`O=C(C1CCC(N2C(=O)C3CC=CCC3C2=O)CC1)N1CCCCC1` (stereo not given): the inhibition was 1% (inactive).

Turning to `Cc1ccc(-c2nnc(SCC(=O)N3c4ccccc4NC(=O)C3(C)C)n2N)cc1`, the inhibition is 1% (inactive).

Consider `CCn1c(=O)cc(OCC(=O)NCCCN2CC(C)CC(C)C2)c2ccccc21` (stereo not given), for which the inhibition was 3% (inactive).

With `Cc1cccc(NC(=O)c2oc3c(c2C)C(=O)CC(C)(C)C3)n1`, the inhibition was 9% (inactive).

Consider `CCc1ccccc1N1CC23C=CC(O2)C(C(=O)O)C3C1=O` (stereo not given), for which the inhibition is 0% (inactive).

Regarding `c1cnc2c(SCc3ccc(-c4nnco4)cc3)cccc2c1`, the inhibition was 2% (inactive).

As for `COC(=O)C1=C(C)NC(=O)C1(Nc1ccc(Cl)cn1)C(F)(F)F` (stereo not given), the inhibition is 0% (inactive).

In the case of `Cc1ccc(C(=O)CSc2n[nH]c(-c3ccco3)n2)cc1C`, the inhibition was 1% (inactive).

For the molecule `CCOc1ccc(Cc2nn[nH]n2)cc1`, the inhibition was 1% (inactive).

On to `Cc1ccc(S(=O)(=O)N(CCO)c2cc3c(s2)CCCC3)cc1`, for which the inhibition was 0% (inactive).

Consider `CCOC(=O)N1CCC(N2CC34C=CC(O3)C(C(=O)O)C4C2=O)CC1` (stereo not given), for which the inhibition is 0% (inactive).

On to `Cc1cc(C)n2c(SCCN3C(=O)c4ccccc4C3=O)nnc2n1`, for which the inhibition is 0% (inactive).

On to `Cc1nn(-c2ccc(Cl)cc2)c2sc(C(=O)N3CCN(c4ccccn4)CC3)cc12`, for which the inhibition is 4% (inactive).

Regarding `CCOC(=O)c1ccccc1NC(=O)c1ccc2c(=O)n3c(nc2c1)CCCCC3`, the inhibition is 0% (inactive).

As to `Fc1ccc(NCc2nnc(SCc3nnc(-c4ccccc4)o3)n2CC2CCCO2)cc1` (stereo not given), the inhibition is 0% (inactive).

For `O=c1[nH]c2ccc(Br)cc2c(-c2ccccc2)c1N1CCOCC1`, the inhibition was 1% (inactive).

Consider `CCNc1oc(COc2ccccc2F)nc1C#N`, for which the inhibition is 9% (inactive).

For `COc1ccc(CN(C(=O)CNC(=O)c2ccco2)C(C(=O)NC2CCCC2)c2ccco2)cc1` (stereo not given), the inhibition was 5% (inactive).

On to `O=C(CSc1nc2ncccc2[nH]1)Nc1ccc2c(c1)OCCO2`, for which the inhibition was 0% (inactive).

Turning to `COc1ccccc1C1CC(c2ccc(C)cc2)Nc2ncnn21` (stereo not given), the inhibition was 3% (inactive).
